# Results filed as inconclusive are left out. Calls of active or inactive are those of the source. The call rests on the fitted dose curve.
# Molecular target: Beta-2 adrenergic receptor (Homo sapiens) (UniProt P07550)
# Assay: Adrenergic beta2 receptor (ADRB2) small molecule antagonists, cell-based qHTS assay (AID 1963592); further: nearly all actives have a fitted effect of over 50% in size
# Settings: CHO-ADRB2 cells, isoproterenol-stimulated cAMP HTRF ratio, 0.5 h; series mostly up to 92.4 µM; activity change, negative = inhibition: at the top concentration
# From the text: U.S. Tox21 Program National Center for Advancing Translational Sciences [NCATS] Division of Preclinical Innovation [DPI] U.S. Environmental Protection Agency [EPA] National Institutes of Environmental Health Sciences [NIEHS] National Toxicology Program [NTP] U.S. Food and Drug Administration [FDA] Tox21 Assay Overview: Beta adrenergic receptors (Beta-ARs) belong to the G-protein coupled receptor (GPCR) superfamily, includes three subtypes - beta1, beta2, and beta3. Beta1-AR is the predominant receptor subtype expressed in the heart, and beta2-AR is expressed in the kidney, lung, blood vessel and in the heart, and beta3 is found in the adipocytes. Beta1 and 2 ARs couple to Gs protein and elevate cyclic adenosine mono phosphate (cAMP), which activates protein kinase A and leads to the downstream signaling responsible for the physiological actions. Beta-AR agonists or antagonists are the most prescribed therapeutic agents for heart failure and asthma, and these were one of the first target receptors for the rational drug design. Tox21 10K compound library was screened using the cAMP-Gs dynamic assay (Cisbio Bioassays, Shelton, CT) to identify agonists/antagonists of the Gs-coupled human adrenergic, beta2 receptor (ADRB2) in the CHO-ADRB2 cell line (Codex BioSolutions, Inc. Gaithersburg, MD), which stably over-expresses ADRB2. The principle of cAMP-Gs dynamic assay is based on HTRF technology, which facilitates the fluorescence resonance energy transfer (FRET) between donor Europium cryptate and acceptor d2-labeled cAMP. The cAMP generated within cells competes with the red acceptor, d2-labled cAMP, for binding to the monoclonal anti-cAMP-cryptate (Europium donor). An increase in intracellular cAMP leads to the disruption of FRET signal, and the signal is inversely proportional to the cAMP concentration. Propranolol HCl (Sigma-Aldrich, St. Louis, MO) was used as a positive control in the screening.
# Tox21 Assay Protocol Summary: CHO-ADRB2 cells were dispensed at 1,000/well in 4uL assay medium into white/solid 1536-well plates (Greiner Bio-One North America Inc., Monroe, NC) using a Multidrop Combi dispenser (ThermoFisher Scientific, Waltham, MA). The assay plates were incubated at 37C and 5% CO2 for an overnight (18-20hr). Then positive control and test compounds dissolved in DMSO were transferred to the assay plates at 23nL using a Pintool station (Wako, San Diego, CA). Following the compound and positive control transfer, 1uL agonist-stimulation mix containing 1nM Isoproterenol HCl, 100uM IBMX and 25uM Ro-20-1724 was added to each well of the assay plates using BioRAPTR Flying Reagent Dispenser (FRD, Beckman Coulter, Brea, CA). The assay plates were incubated at room temperature for 0.5hr. Then 2.5ul each d2-labled cAMP and anti-cAMP-cryptate solutions were added separately to each well of the assay plates using an FRD and the assay plates were incubated at room temperature for 1hr. The fluorescence signal was measured at two different wavelengths (665nm and 615nm) using an Envision plate reader (Perkin Elmer, Shelton, CT). Data were expressed as the ratio of 665 nm/615 nm.
# On the % scale 0 is the no-effect control and ±100 the full control effect.
# Beta-2 adrenergic receptor (Homo sapiens), sequence (P07550 whole entry, looked up): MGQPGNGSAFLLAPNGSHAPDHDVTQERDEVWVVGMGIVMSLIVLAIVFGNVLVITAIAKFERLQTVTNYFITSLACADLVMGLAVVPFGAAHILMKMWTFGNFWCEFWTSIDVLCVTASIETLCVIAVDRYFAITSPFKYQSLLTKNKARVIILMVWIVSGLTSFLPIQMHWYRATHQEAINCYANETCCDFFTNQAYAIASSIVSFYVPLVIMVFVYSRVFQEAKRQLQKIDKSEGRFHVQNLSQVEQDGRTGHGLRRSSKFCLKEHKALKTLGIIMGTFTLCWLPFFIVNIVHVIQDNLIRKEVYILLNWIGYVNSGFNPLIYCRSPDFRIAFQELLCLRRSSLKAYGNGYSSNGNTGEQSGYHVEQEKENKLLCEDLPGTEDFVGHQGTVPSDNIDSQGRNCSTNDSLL
Structure (SMILES),Potency,"activity change, negative = inhibition"
CC(O)CNCC(C)O (stereo not given),inactive,–
N#CC1(O)CCCCC1,–,2.15% (inactive)
[Cl][In]([Cl])[Cl],inactive,–
CC(=O)OCC(=O)Nc1cc(C#N)cc(NC(=O)COC(C)=O)c1Cl,–,-0.259% [at 42.5 µM] (inactive)
CC1CC(OC(=O)c2ccccc2O)CC(C)(C)C1 (stereo not given),inactive,–
COS(=O)(=O)O,–,-1.27% (inactive)
CC(=O)NC(Cc1ccccc1)C(=O)O (stereo not given),–,0.755% [at 42.5 µM] (inactive)
CCCCOC(=O)[C@H](C)O,–,-0.651% (inactive)
Cc1ccc(C)cc1,–,-0.0542% (inactive)
Cc1cncc(C)c1,–,7.72% (inactive)
COc1ccc(C(=O)c2cccc(O)c2)c(OC)c1,–,6.57% (inactive)
CCC(C(=O)NC(N)=O)c1ccccc1 (stereo not given),–,-8.21% (inactive)
COC(=O)c1cc(S(N)(=O)=O)ccc1OC,–,4.46% [at 42.5 µM] (inactive)
CCN(CC)c1ccc(C=O)c(O)c1,–,-5.91% (inactive)
FC(F)(F)c1ccccc1,–,0.298% (inactive)
N#Cc1cc(NC(=O)C(=O)O)c(Cl)c(NC(=O)C(=O)O)c1,–,-8.02% [at 42.5 µM] (inactive)
CCCCC(CC)COP(=O)(OCC(CC)CCCC)OCC(CC)CCCC (stereo not given),inactive,–
c1ccc(CCc2ccccc2)cc1,–,-7.72% (inactive)
Cn1cc(S(C)=O)c(=O)c2ccc(F)cc21 (stereo not given),–,-5.03% [at 42.5 µM] (inactive)
CC[C@@H]1C[C@H](N(Cc2cc(C(F)(F)F)cc(C(F)(F)F)c2)C(C)=O)c2cc(C(F)(F)F)ccc2N1C(=O)OC(C)C,–,1.8% (inactive)

Structure (SMILES),Potency,"activity change, negative = inhibition"
O=C(O)c1ccccc1C(c1ccc(O)cc1)c1ccc(O)cc1,inactive,–
CCC(C)=O,–,1.55% (inactive)
CCC(C)NC(N)=O (stereo not given),–,2.94% (inactive)
COc1cc(S(N)(=O)=O)cc(C(=O)O)c1OC,–,0.622% [at 42.5 µM] (inactive)
CCc1c(C(=O)O)c(=O)cnn1-c1ccc(Cl)cc1,–,5.57% (inactive)
ON(Cc1ccccc1)Cc1ccccc1,–,-12.2% (inactive)
NS(=O)(=O)c1ccc(NC(=O)CCC(=O)O)cc1,–,0.887% [at 42.5 µM] (inactive)
COc1cc(C)c(Cc2cnc(N)nc2N)cc1OC,–,-1.25% [at 42.5 µM] (inactive)
CSCCC=O,inactive,–
CN(C)C(=S)SC(=S)N(C)C,inactive,–
COc1cc2c(Nc3ccc(Br)cc3F)ncnc2cc1OCC1CCN(C)CC1,–,1.86% [at 42.5 µM] (inactive)
C=CC(=O)CCCCC,–,-8.54% (inactive)
CCCCCCCCS,–,9.96% (inactive)
CC12CCC(C1)C(C)(C)C2O (stereo not given),–,8.76% (inactive)
O=C1CCC(=O)N1,–,-0.765% (inactive)
CCOC(=O)n1ccn(C)c1=S,inactive,–
CC(CO)CO,–,-0.394% (inactive)
COc1ccc(Br)c(C)c1,–,1.83% (inactive)
CC[C@H](C)[C@@H](C(=O)O)n1sc2ccccc2c1=O,–,-11.6% (inactive)
C[C@@H]1CCC[C@H](C)N1,–,-2.31% [at 42.5 µM] (inactive)
